In PubChem BioAssay AID1259415 (National Center for Advancing Translational Sciences (NCATS), 2018):
Among all 410,000 compounds or so, about 18,000 (4.4%) were called active. About 7% were inconclusive and are not listed. Rule as the data show it: active = activity change below about -60%; inconclusive = no clear call, values can overlap the other calls; inactive = above about -39%. Shown is part of a subset that was picked to be rich in actives.

Assay: qHTS Assay for inhibitors of the human cytomegalovirus (HCMV)
Conditions: HFF cells, HCMV-luciferase reporter, 72 h; at 57.5 µM; stronger effect = lower value
In short: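 Two-dose cell screen: HFF monolayers treated with compounds and infected with luciferase-expressing HCMV at 1 PFU/cell, 72 h at 37C, then lysed for luciferase measurement.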
% is scaled to controls: 0 for no effect and ±100 for the full control effect.

| Compound | activity change, negative = inhibition |
| --- | --- |
| CCC1CCCCN1CCCNC(=O)c1cc2c(Cl)nc3ccccc3c2s1 (stereo not given) | -99.5% (active) |
| COc1cc(Cl)cc(C2NC(=O)NC(C)=C2C(=O)NCc2ccccc2)c1O (stereo not given) | 3.06% (inactive) |
| CCN(CC)S(=O)(=O)c1cccc(NC(=O)c2ccc(S(=O)(=O)N3CCCC3)cc2)c1 | -65.5% (active) |
| Cc1cccc(Nc2cc(C)nc(-n3nc(C)cc3C)n2)c1 | -83.8% (active) |
| Cc1ccc(Nc2cc(C)nc3c(C)ccc([N+](=O)[O-])c23)cc1 | -65.6% (active) |
| Cc1ccc(C)c(NC(=O)CSC2=Nc3ccccc3N=C(c3ccc(F)cc3)C2)c1 | 22.5% (inactive) |
| Cc1nn(Cc2ccc(F)cc2)c(C)c1NC(=O)c1cc(CC(C)C)on1 | -39% (inactive) |
| CC(C)(C)c1ccc(Oc2ccc(N)cc2)cc1 | -86.3% (active) |
| CC(C)CCNC(=O)CSc1nc2ccccc2nc1Cc1ccc(Cl)cc1 | -7.66% (inactive) |
| CCOC(=O)c1c(C2CC2)csc1NC(=O)CSCc1c(C)noc1C | 42.9% (inactive) |
| Cc1cccc(Cn2cccc(C(=O)Nc3ccc4c(c3)OCCO4)c2=O)c1 | -12.1% (inactive) |
| Cc1ccc(-c2nn(C(C)(C)C)c3ncnc(N)c23)cc1 | -69.5% (active) |
| CCN(CC)c1ccc(/C=N/NC(=O)c2cnccn2)c(O)c1 | -98.7% (active) |
| Cn1c(=O)c2c(nc(NCCc3ccccc3)n2Cc2ccccc2Br)n(C)c1=O | 6.41% (inactive) |
| Cc1ccccc1OCC(=O)Nc1c(C(=O)Nc2ccccc2F)oc2ccccc12 | 11.7% (inactive) |
| Cc1ccc(-c2nc(CS(=O)(=O)CC(=O)NCc3ccccc3Cl)c(C)o2)cc1 | -14.3% (inactive) |
| CC1CCC(NS(=O)(=O)c2ccc3c(c2)CC(=O)N3)CC1 (stereo not given) | 23.2% (inactive) |
| NS(=O)(=O)c1ccc2nc(NC(=O)COc3ccccc3)sc2c1 | -8.44% (inactive) |
| O=C1c2ccccc2C(=O)N1CCOc1ccc(F)cc1 | -3.7% (inactive) |
| CC1COc2ccccc2N1S(=O)(=O)c1ccccc1 (stereo not given) | -16.1% (inactive) |
| Cc1nc(NC(=O)C2CCCCC2)sc1C | 62.5% (inactive) |
| COc1ccc(-c2onc(C)c2C)cc1S(=O)(=O)NCc1cccs1 | 86.9% (inactive) |

| Compound | activity change, negative = inhibition |
| --- | --- |
| COc1ccc(CCN2C(=O)N(c3cccc(OC)c3)C(=O)C2CC(=O)Nc2ccccc2)cc1 (stereo not given) | 30.6% (inactive) |
| CCN(C(=O)COC(=O)c1c(C)nn(-c2ccccc2)c1Cl)c1c(N)n(Cc2ccccc2)c(=O)[nH]c1=O | -3.2% (inactive) |
| Cc1ccc(OCCSc2nc(-c3cccs3)nc3cc(=O)[nH]n23)cc1Cl | 22.8% (inactive) |
| COc1ccccc1OCCCn1c(-c2ccc(Cl)cc2)nc2ccccc2c1=O | 39.4% (inactive) |
| Cc1ccc(S(=O)(=O)N2CCN(Cc3cccc(C)c3O)CC2)cc1 | -3.34% (inactive) |
| CCCCCn1c(=O)[nH]c2cc(C(=O)Nc3cc(C)cc(C)c3)ccc2c1=O | -0.639% (inactive) |
| COc1ccccc1N(CC(=O)N1CCCCC1)S(=O)(=O)c1ccccc1 | -0.178% (inactive) |
| Cc1cc(F)ccc1S(=O)(=O)Nc1ccc(C(=O)N(C)Cc2ccco2)cc1 | -17.3% (inactive) |
| Cc1ccc(-c2cn3cc([N+](=O)[O-])ccc3n2)cc1 | -89.1% (active) |
| CCCNC(=O)C1(C)CCCN(Cc2cccc(C(F)(F)F)c2)C1 (stereo not given) | -32.6% (inactive) |
| Cc1sc(C2C(C#N)=C(N)N(c3cccc(Cl)c3)C3=C2C(=O)CCC3)cc1CN1CCOCC1 (stereo not given) | -21.6% (inactive) |
| CCOc1cc(N2CCOCC2)c(OCC)cc1NC(=O)COc1cccc2cccnc12 | -104% (active) |
| O=C(CN1C(=O)S/C(=C\c2ccccc2Cl)C1=O)NC1C=CS(=O)(=O)C1 (stereo not given) | -66.8% (active) |
| CCNC(=O)C1CCCN(C(=O)c2cc(F)ccc2C)CC1 (stereo not given) | -4.35% (inactive) |
| COc1ccc(C(=O)NC2CC(C)(C)NC(C)(C)C2)cc1OC | 7.69% (inactive) |
| COc1ccc(-c2cnn(C(C)(C)C(=O)Nc3ccccn3)c2)cc1OC | 25% (inactive) |
| CC1CCN(c2ccc([N+](=O)[O-])c(SCCO)c2)CC1 | -72.7% (active) |
| NC(=O)c1sc2nc3c(c(-c4ccccc4)c2c1N)CCC3 | -93.9% (active) |
| Cc1cccc(N(C)C(=O)CS(=O)(=O)c2cccc3nsnc23)c1 | -14.6% (inactive) |
| CC(C)(C)C1CCc2c(sc3nc(SCC(N)=O)nc(N)c23)C1 (stereo not given) | -100% (active) |
| CN(NC(=O)c1ccccc1F)c1nc(C(F)(F)F)nc2ccccc12 | -62.6% (active) |
| Cc1ccccc1Cn1nc(C)c(NC(=O)c2cc(-c3ccc(F)cc3)on2)c1C | -10.2% (inactive) |

| Compound | activity change, negative = inhibition |
| --- | --- |
| O=C(Cn1cnc2c(oc3ccccc32)c1=O)Nc1ccc(OC(F)(F)F)cc1 | 14% (inactive) |
| CCOC(=O)c1ccc(NC(=O)Cn2c(=O)cc(C)c3c(C)nn(-c4cccc(F)c4)c32)cc1 | 2.32% (inactive) |
| Cc1ccc(N2CC(c3nnc(Cc4ccccc4Cl)o3)CC2=O)cc1 (stereo not given) | -8.78% (inactive) |
| CCOCCCNC(=O)c1ccc2nc(CCc3ccccc3)oc2c1 | 18.3% (inactive) |
| Cc1nn(C)c2c1c(C(F)(F)F)cc(=O)n2C(C)C(=O)NCc1ccc(Cl)cc1 (stereo not given) | 7.11% (inactive) |
| Cc1ccc(CN2CCC(CNC(=O)c3cnn(-c4ccc(C)cc4)c3C3CCN(C(=O)OC(C)(C)C)CC3)CC2)cc1 | 0% (inactive) |
| O=C(Nc1nnc(S(=O)(=O)N2CCCc3ccccc32)s1)c1cccc(F)c1 | -22.4% (inactive) |
| Cc1ccc(CNC(=O)CCC(=O)N2Cc3ccccc3Oc3ncccc32)cc1 | -2.66% (inactive) |
| COc1ccc(Cn2ccnc2SCC(=O)Nc2ccc3c(c2)OCO3)cc1 | -2.47% (inactive) |
| CCOC(=O)C1=C(CC)Nc2ccccc2N=C1N | 40.2% (inactive) |
| CC(=O)N1c2ccc(S(=O)(=O)NCCC(=O)N(C)C3CCCCC3)cc2CC1C (stereo not given) | -39.5% (inactive) |
| COC(=O)C[C@@H]1C=C[C@@H](NC(=O)c2cccnc2)[C@@H](CO)O1 | -9.71% (inactive) |
| Cc1cc2n(n1)C(c1cc(C(C)(C)C)c(O)cc1O)Nc1ccccc1-2 (stereo not given) | -23.1% (inactive) |
| COC(=O)c1ccc(S(=O)(=O)c2ccc(C(=O)OC)s2)s1 | 23.7% (inactive) |
| O=C(Nc1c[nH]c(=O)[nH]c1=O)OCc1ccccc1 | 46% (inactive) |
| COCCNS(=O)(=O)c1cc(-c2nn3c(C)nnc3c3ccccc23)ccc1C | 6.92% (inactive) |
| Cc1cc2c(cc1C)[n+](C)cn2CC(O)COCC1CC=CCC1 (stereo not given) | -71.1% (active) |
| COc1ccc(CCn2c(O)c(C=NCCCn3ccnc3)c(=O)[nH]c2=O)cc1OC | -107% (active) |
| COc1c(Cl)cc(C(=O)N(Cc2ccccc2F)C2CCS(=O)(=O)C2)cc1Cl (stereo not given) | -5.18% (inactive) |
| O=C1NCC(Nc2ccccc2)C(=O)N1 (stereo not given) | -7.88% (inactive) |
| Cc1ccc(NC(=O)Cn2c(=O)n(-c3ccccc3)c(=O)c3c4c(sc32)CCCC4)cc1 | 2.61% (inactive) |
| COc1ccc(CNC(=O)c2ccc3c(O)c(S(=O)(=O)c4ccccc4)c(=O)[nH]c3c2)cc1 | 6.38% (inactive) |

| Compound | activity change, negative = inhibition |
| --- | --- |
| Cc1ccc(N2C(=O)C(CC(=O)Nc3cccc(F)c3)N(CCc3ccncc3)C2=O)cc1 (stereo not given) | -29.9% (inactive) |
| Cc1cccc(N2CCN(C3=C(c4ccccc4)C(=O)c4ccccc43)CC2)c1C | -15.5% (inactive) |
| CC(=O)Nc1cc(C(=O)NCc2ccc(F)cc2)ccc1Sc1ccc(F)cc1 | -2.97% (inactive) |
| C=CCOc1ccc(C(=O)Nc2ccccc2C(=O)N2CCCC2)cc1 | 3.09% (inactive) |
| Cc1cc(NS(=O)(=O)c2ccc(NC(=O)c3ccccc3C)cc2)nc(C)n1 | -5.8% (inactive) |
| CCCc1ccc(-c2c(C)sc(NC(=O)c3ccnn3C)c2C#N)cc1 | -97.3% (active) |
| COc1ccc(OC)c(-n2nnc3c(sc4nc(C)c(Br)c(C)c43)c2=O)c1 | -8.62% (inactive) |
| COc1ccc(Cl)cc1NC(=O)C(C)Sc1nc2c(c(=O)[nH]1)CCCC2 (stereo not given) | 12.7% (inactive) |
| COC(=O)c1cnn(-c2ccc(C(=O)Nc3ccc(OC(F)(F)F)cc3)cc2)c1N | -14.8% (inactive) |
| CCOC(=O)c1[nH]c(C)c(CCC(=O)NCc2ccccc2C)c1C | -16.4% (inactive) |
| CCCN(CCC)C(=O)C(Cc1ccccc1)NS(=O)(=O)c1ccc2c(c1)c(=O)n(C)c(=O)n2C (stereo not given) | 1.57% (inactive) |
| CCOc1ccc(CCN2C(=O)C(=O)N([C@@H](Cc3ccc(O)cc3)CN3CCC[C@H]3CN3C(=O)C(=O)NC[C@@H]3CC(C)C)C[C@@H]2Cc2ccccc2)cc1 | -26.1% (inactive) |
| Cc1ccc(C(CNC(=O)Nc2ccccc2)N2CCN(C)CC2)cc1 (stereo not given) | -29.6% (inactive) |
| C=CCNc1nc(N)c([N+](=O)[O-])c(NC2CCCCC2)n1 | -9.3% (inactive) |
| Cc1cc(C)c(S(=O)(=O)NN=C2c3ccccc3[C@H]3Cc4csc[n+]4[C@@H]23)c(C)c1 | -27.2% (inactive) |
| CCOc1ccc(-c2cc3c(=O)n(CC(=O)NCc4ccc(OC)cc4)ccn3n2)cc1 | 78.4% (inactive) |
| Cn1c(=O)c2c(SCC(=O)N3CCc4ccccc43)nc(-c3ccc(Cl)cc3)nc2n(C)c1=O | 17.9% (inactive) |
| Cc1nn(C(C)C(=O)NCCC2=CCCCC2)c(=O)c2nn(-c3ccccc3)c(C)c12 (stereo not given) | -28.7% (inactive) |
| COc1ccc(NC(=S)NCC2CCN(c3ccc(OC)cc3)C2)cc1 (stereo not given) | -63.2% (active) |
